This passage reports Potency and activity change, negative = inhibition results from PubChem BioAssay AID651820 (National Center for Advancing Translational Sciences (NCATS), 2012).

In all, about 340,000 compounds went through this assay and about 12,000 (3.5%) were called active. A call without a number means that no potency is given here. Roughly 18% stayed inconclusive and do not appear here. Calls come from the whole dose curve; as a rule, active = well fitted inhibition curve with a large enough effect; inconclusive = small, poorly fitted or top-dose-only effect, or another doubt; inactive = no such curve, though single readings can be large or run the other way. Only a selection was taken, and actives are over-represented in it overall.

The test can be described thus: qHTS Assay for Inhibitors of Hepatitis C Virus (HCV). Particulars: Huh7.5.1 HCVcc-Cre infection, luciferase reporter, 44 h; series mostly up to 41.8 µM. An excerpt:
Hepatitis C virus (HCV) infects about 200 million people in the world. Many infected people progress to chronic liver disease including cirrhosis with a risk of developing liver cancer. To date, there is no effective vaccine for hepatitis C. Current therapy based on interferon is only effective in about half of the patients and is associated with significant adverse effects. The fraction of people with HCV who can complete a successful treatment is estimated to be no more than 10 percent. Recent development of direct-acting antivirals against HCV, such as protease and polymerase inhibitors, is promising but still requires combination with peginterferon and ribavirin for maximal efficacy. In addition, these agents are associated with high rate of resistance and many have significant side effects. Due to the lack of a culture system for infectious HCV, the search for new HCV drugs has been greatly hampered. […] High-throughput screening (HTS) with an infectious HCV system would cover the complete spectrum of potentially druggable targets in all stages of HCV lifecycle, and would have more biological relevance than other cell-based assays. Moreover, targeting several key processes in the viral life cycle may not only increase antiviral efficacy; more importantly, it may also reduce the capacity of the virus to develop resistance to the compound. The goal of this project is to identify novel HCV inhibitors as new therapies for hepatitis C, using a highly sensitive and specific assay platform which is based on a HCV infectious cell culture system established in the laboratory and adapted for high-throughput HCV drug screen. NIH Chemical Genomics Center [NCGC] NIH Molecular Libraries Probe Centers Network [MLPCN] MLPCN Grant: MH095511 Assay Submitter (PI): Jake Liang, NIDDK
The assay will start with plating 1,000 cells/well in 3 µL volume and culture for 4 h. Then 23 nL of compounds from the library collection will be added to each well, followed by adding 2.5 µL of HCVcc-Cre virus (~ 0.5 moi) and further cultured for 44 h before the luciferase assay. A volume of 4.5 µL luciferase substrates will be added to each well and the plates will be incubated at room temperature for 15 min. and then read for 15 sec. for the luciferase activity
`COC(=O)c1ccc(C(=O)OC)c(NC(=S)N2CCN(c3cc(Cl)ccc3C)CC2)c1`: the Potency result is “inactive”.

As for `CSc1nc(C)cc(SC(C(C)=O)C(=O)Nc2ccccc2)n1` (centres undefined), the Potency result is “inactive”.

`COc1cc(C(=O)CCc2ccc3c(c2)OCO3)cc(OC)c1OC`: the Potency is 14.1 µM (active).

For the compound `COc1cccc(-c2nc(CS(=O)CC(=O)NCc3ccc(F)cc3)c(C)o2)c1` (centres undefined), the Potency entry was “inactive”.

`COc1cc(/C=C/C(=O)Nc2ccc(OC)c(S(=O)(=O)N3CCOCC3)c2)ccc1OCC#N`: the Potency was 7.08 µM (active).

On to `CC1C(=O)Nc2ccc(S(=O)(=O)N3CCN(c4ccccc4F)CC3)cc2NC1=O` (centres undefined), for which the Potency entry was “inactive”.

As to `CC(C)(C)OC(=O)C1=C(CO)CS[C@@H]2[C@H](NC(=O)Cc3ccccc3)C(=O)N12`, the Potency entry was “inactive”.

Consider `CC(C)(C)c1ccc(SCCc2ccncc2)cc1`, for which the Potency was 8.91 µM (active).

Consider `CC(OC(=O)/C=C/c1ccccc1)C(=O)Nc1ccc(C(N)=O)cc1` (centres undefined), for which the Potency result is “inactive”.

In the case of `CC(OC(=O)CCCOc1ccccc1)C(=O)Nc1ccc(Cl)cn1` (centres undefined), the Potency entry is “inactive”.

`CCN(CC)S(=O)(=O)c1cc(C(=O)Nc2cc(S(=O)(=O)N3CCOCC3)ccc2N2CCCC2)ccc1F`: the Potency result is “inactive”.

On to `CCN1C(=O)[C@@H]2[C@@H](c3ccc(-c4ccc(OC)cc4)c(OC)c3)N3CCC[C@@]3(C(=O)OC)[C@@H]2C1=O`, for which the Potency entry is “inactive”.

`CCC(=O)NCc1cc(-c2nn(C)c(=O)c3ccccc23)ccc1OC`: the Potency result was “inactive”.

With `CC(=O)c1ccc(S(=O)(=O)N2CCN(c3nc4c(C)c(C)ccc4cc3C#N)CC2)cc1`, the Potency was 10 µM (active).

Consider `COc1ccccc1N1CCN(c2nc(C)cc(=O)[nH]2)CC1`, for which the Potency result was “inactive”.

For the compound `CN1CCN(c2ccc([N+](=O)[O-])c(Sc3nc4ccccc4[nH]3)c2)CC1`, the Potency entry is “inactive”.

Turning to `O=C(NCC(c1ccco1)N1CCc2ccccc2C1)c1ccccc1Cl` (centres undefined), the Potency entry is “inactive”.

In the case of `O=[N+]([O-])c1cccc(C=NN=Cc2ccccc2O)c1`, the Potency entry was “inactive”.

Take `Cn1c(=O)n(C)c2cc(S(=O)(=O)N3CCCc4ccccc43)ccc21`: the Potency entry was “inactive”.

Regarding `CCOC(=O)CCCNC(=O)CN1C(=O)NC(CCc2ccccc2)C1=O` (centres undefined), the Potency entry was “inactive”.

Regarding `O=S(=O)([N-]c1nc2ccccc2nc1-[n+]1ccc(Cc2ccccc2)cc1)c1ccc(Br)s1`, the Potency was 3.55 µM (active).

As to `Cc1cccc(NC(=O)c2cccc(S(=O)(=O)N3CCCC3)c2)n1`, the Potency result was “inactive”.

Consider `CCOc1ccccc1OCC(=O)Nc1ccccc1C(=O)NC1CC1`, for which the Potency entry was “inactive”.

For the compound `Cc1ccc(C)c(OCC(=O)N2CCN(C(=O)c3ccco3)CC2)c1`, the Potency result is “inactive”.

Regarding `COc1ccc(C(=O)COC(=O)C(O)c2ccccc2)c(OC)c1` (centres undefined), the Potency entry is “inactive”.

`CCOC(=O)C1=C(c2ccc(OC)cc2)C(=O)c2ccccc2C1=O`: the Potency was 7.08 µM (active).

`O=C(CCN1C(=O)c2ccccc2C1=O)NCCCn1ccnc1`: the Potency entry was “inactive”.

For the compound `Cc1ccc(OCC(=O)Nc2ccc(N3CCN(C(=O)c4ccco4)CC3)cc2)c(C)c1`, the Potency is 7.08 µM (active).

For the compound `CSc1ncc(Cl)c(C(=O)Nc2cc(C)ccc2C)n1`, the Potency entry was “inactive”.

As for `O=C(COC(=O)c1ccc(F)cc1)Nc1nc2ccc([N+](=O)[O-])cc2s1`, the Potency entry was “inactive”.

Turning to `O=C(CSc1ccccc1)Nc1cccc(S(=O)(=O)N2CCOCC2)c1`, the Potency result was “inactive”.

`CCN(CC)S(=O)(=O)c1ccc(Cl)c(NC(=O)c2ccncc2)c1`: the Potency entry was “inactive”.

Take `CC1(C)N=C(N)NC(Nc2ccc(Cl)cc2)=N1`: the Potency entry was “inactive”.

Regarding `Cc1noc(C)c1COc1ccc(C(=O)NCCOc2ccccc2)cc1`, the Potency result was “inactive”.

On to `CCCOc1ccc(C(=O)C(CCC(CNCC)C(=O)c2ccc(OCCC)cc2)CNCC)cc1` (centres undefined), for which the Potency is 5.01 µM (active).

For the compound `CC1CCCCC12NC(=O)N(CC(=O)Nc1ccc(S(=O)(=O)Nc3ncccn3)cc1)C2=O` (centres undefined), the Potency entry was “inactive”.

For the compound `CNc1nc(Nc2ccc(C)c(Cl)c2)nc(N)c1[N+](=O)[O-]`, the Potency is 11.2 µM (active).

With `CCC(C)C1(C2CCCC2)NC(=O)NC1=O` (centres undefined), the Potency result was “inactive”.

In the case of `CC(C)(C)c1nnc2sc(SCC(O)=C(C#N)c3nc4ccccc4[nH]3)nn2c1=O`, the Potency result is “inactive”.

For the compound `COc1ccc(/C=C/C(=O)OCC(=O)NC2CCCCCC2)cc1OC`, the Potency result is “inactive”.

For the compound `CC1CCN(C(=O)COC(=O)CCC(=O)c2cccs2)CC1`, the Potency result is “inactive”.

`CC1=C(C(=O)OC(C)(C)C)C(c2ccc(Br)cc2)NC(=O)N1CCCC(=O)O` (centres undefined): the Potency result was “inactive”.

On to `OCCN1CCN(CCO)C1=S`, for which the Potency result was “inactive”.

Consider `CCOC(=O)C1CCCN(C(=O)c2ccc(C)c(S(=O)(=O)N3CCCCC3)c2)C1` (centres undefined), for which the Potency entry is “inactive”.

Consider `C[C@H]1CN([C@@H](C)CO)C(=O)Cc2cc(NS(C)(=O)=O)ccc2O[C@@H]1CN(C)CC1CC1`, for which the Potency entry was “inactive”.

As for `CC(=O)c1ccc(S(=O)(=O)Nc2ccc(-c3ccc4nncn4n3)cc2)cc1`, the Potency result was “inactive”.

Regarding `CSCCC1NC(=O)N(CC(=O)Nc2cccc(S(=O)(=O)N3CCCCCC3)c2)C1=O` (centres undefined), the Potency is 11.2 µM (active).

For the compound `Cc1ccc(CN2CC(C(=O)N3CCN(S(=O)(=O)c4ccccc4)CC3)CC2=O)cc1` (centres undefined), the Potency result is “inactive”.

For `CC(=O)NC(C)c1nc2ccccc2n1Cc1ccccc1F` (centres undefined), the Potency result was “inactive”.

Take `CC(C)(C)c1ccc(S(=O)(=O)N2CCN(C(=O)c3ccc4c(c3)C(=O)N(Cc3ccncc3)C4=O)CC2)cc1`: the Potency result was “inactive”.

As to `CC(=O)N1c2ccc(S(=O)(=O)N3CCCC(C(=O)Nc4cccc(F)c4)C3)cc2CC1C` (centres undefined), the Potency is 11.2 µM (active).

With `CC(C=Cc1ccccc1)=NNS(=O)(=O)c1ccc([N+](=O)[O-])cc1`, the Potency entry was “inactive”.

Take `CCN1C(=O)[C@H]2[C@@H](c3ccc(C)cc3)N3C(=O)N(c4cccc(Br)c4)C(=O)[C@@]3(CC)[C@H]2C1=O`: the Potency entry is “inactive”.

With `COc1ccc(NC(=O)CCNC(=O)Cn2cnc3sc4c(c3c2=O)CCCC4)cc1OC`, the Potency result was “inactive”.

For `Cc1cccc(N2O[C@H]3C=CC2CCCC3)n1`, the Potency is 25.1 µM (active).

For `COc1ccccc1CNS(=O)(=O)c1cc(C(=O)NCc2ccccn2)c(Cl)cc1Cl`, the Potency result is “inactive”.

With `COc1ccccc1OCCn1c(SCC(N)=O)nc2ccccc21`, the Potency result was “inactive”.

With `O=C(OCC(=O)N1CCCCC1)c1ccc(OC(F)(F)F)cc1`, the Potency entry was “inactive”.

As for `COCCn1c(SCc2nc3cc(OC)c(OC)cc3c(=O)[nH]2)nnc1-c1ccncc1`, the Potency result was “inactive”.

`OCC[C@H]1C[C@H](O)[C@@H](O)[C@]2(CCc3ccccc3O2)O1`: the Potency result was “inactive”.

On to `CCCN=C1N(C)C[C@@H]2[C@@H]3C(=O)N(Cc4ccccc4)C(=O)[C@@H]3[C@](C)(C(=O)OC)N12`, for which the activity change, negative = inhibition was 12% [at 8.37 µM] (inactive).

Turning to `O=C(CSc1nc(-c2ccccc2)cs1)Nc1cccc([N+](=O)[O-])c1`, the Potency was 11.2 µM (active).

`CCN(CC)S(=O)(=O)c1ccc(OC)c(NC(=O)CCc2c(C)noc2C)c1`: the Potency result was “inactive”.

Consider `Cc1cc(NC(=O)CSC2=NS(=O)(=O)c3cc(Cl)ccc3N2)no1`, for which the Potency result was “inactive”.
